# Screens deposited in PubChem BioAssay by The Scripps Research Institute Molecular Screening Center.
# FBW7 act: activators of human E3 ligase FBW7; Q969H0; AlphaScreen FBW7–phospho-cyclin E peptide binding, activator screen; normalized activity (activation), % at 26.1 µM; 650,000 tested, 0.13% active; AID 1259310; in the data active = normalized activity above about 1.9%;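 also: purified mutant Fbw7 with reduced substrate affinity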
# TEAD-YAP block: TEAD-YAP interaction inhibition; inhibition, % at 9.12 µM; 640,000 tested, 1.4% active; HEK-TIYL cells, TEAD-Gal4/YAP UAS-luciferase luminescence; in the data active = inhibition above about 32%;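 also: 0% = median of test compound wells and 100% = reference inhibitor wells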
# MITF primary: inhibitors of human MITF; AID 1259374; 650,000 tested, 0.91% active; AlphaScreen MITF homodimerization, bead proximity signal; inhibition, % at 2.6 µM; in the data active = inhibition above about 50%;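 also: 0% = vehicle wells with protein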
# Target sequence (O75030 whole entry, looked up): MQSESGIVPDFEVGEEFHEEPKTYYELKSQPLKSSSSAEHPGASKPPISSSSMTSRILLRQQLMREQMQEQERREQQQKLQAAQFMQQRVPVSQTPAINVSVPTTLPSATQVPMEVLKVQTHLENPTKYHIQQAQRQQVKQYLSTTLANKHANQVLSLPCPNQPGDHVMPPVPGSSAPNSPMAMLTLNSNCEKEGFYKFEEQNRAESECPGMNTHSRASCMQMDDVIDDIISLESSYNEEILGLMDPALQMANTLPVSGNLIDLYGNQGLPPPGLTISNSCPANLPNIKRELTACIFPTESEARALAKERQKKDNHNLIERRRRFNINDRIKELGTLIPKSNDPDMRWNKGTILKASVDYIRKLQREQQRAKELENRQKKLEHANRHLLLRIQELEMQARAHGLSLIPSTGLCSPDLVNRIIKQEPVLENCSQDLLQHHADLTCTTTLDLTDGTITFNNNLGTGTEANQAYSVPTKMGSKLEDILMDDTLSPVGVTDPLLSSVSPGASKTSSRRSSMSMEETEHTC
# GPR151 activ: activators of human GPR151 | PathHunter beta-arrestin GPR151 cells, luminescence | activation, % at 11.2 µM | 650,000 tested, 1% active; in the data active = activation above about 4.9%;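 also: 0% = median of compound wells and 100% = cells with positive control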
# Numbers without * were called inactive. Most compounds without a hit are left out; they make up all but 3.4% or so of the library.
SMILES,FBW7 act,TEAD-YAP block,MITF primary,GPR151 activ
CCN(CC)Cc1c(O)ccc2c([N+](=O)[O-])c(C)n(-c3ccc(OC)cc3)c12,0,37*,-7,-1
CCOC(=O)C1CCCN(S(=O)(=O)c2cc(C(=O)Nc3ccc(Oc4ccccc4)cc3)ccc2F)C1 (configuration not stated),0,53*,8,-1
c1ccc(-c2cnn3c(NCCc4cccnc4)ccnc23)cc1,0,80*,-6,-1
CCCN(CCC)C1=CC(=O)C(C)=CC1=O,0,2,65*,-2
Cc1cc2ncn(C(=O)c3c(-c4c(Cl)cccc4Cl)noc3C)c2cc1C,2.4*,-10,9,0
CCCCN(CCCC)Cc1c(C)[nH]c2c(C)cc(C)cc2c1=O,0,8,-6,2
CC(C)c1ccc(OCC(=O)Nc2ncn[nH]2)c(Br)c1,0,63*,9,-4
CCCN1C(=O)c2ccc(C(=O)Nc3ccc(O)cc3)cc2C1=O,0,38*,10,-1
Nc1nc2ccc(Oc3ccc4nc(N)sc4c3)cc2s1,0,33*,16,1
COc1ccc(/C=N/NC(=O)c2cc(C(C)(C)C)[nH]n2)cc1O,0,-3,0,1
Cc1nn(C)c(C)c1NC(=O)c1ccc2ccccc2c1,1,-11,-7,-1
CCc1ccc(C(=O)/C=C/Nc2ccccc2O)cc1,0,39*,2,-4
CCc1ccc(CN2Cc3ccccc3OC(C)C2)o1 (configuration not stated),1,6,-8,-1
COC(=O)/N=C(\Cc1ccc(OC)cc1)c1ccc(OC)cc1,0,-22,15,-2
COc1ccccc1N1CCN(C2CCCN(C(=O)C3CCCCC3)C2)CC1 (configuration not stated),0,-1,8,0
CCOc1ccc2nc(N3CCCC3)sc2c1,0,43*,3,-2
Cc1cccc(-c2nnc(SCC(=O)Nc3ccccc3F)o2)c1,0,64*,-1,0
COc1cccc(CNC(=O)Nc2ccc(-c3cn[nH]c3)cc2N(C)CCN(C)C)c1,1,-2,29,1
COc1ccc(NC(=O)c2cc([N+](=O)[O-])ccc2Cl)cc1,0,34*,4,1
CC(C)C(C(=O)O)N1C(=O)/C(=C2/C(=O)N(CC(=O)O)c3ccccc32)SC1=S (configuration not stated),0,-6,18,1
OCCNc1nc(Nc2ccc(N3CCOCC3)cc2)nc2c1ncn2-c1ccsc1,0,60*,2,0
COc1ccccc1C(=O)NC(=S)Nc1ccccc1[N+](=O)[O-],0,45*,1,-1
O=[N+]([O-])c1cc(O)c2ncccc2c1,0,21,103*,-2
CC(C)c1ccc(-c2cc(C(=O)O)c3ccccc3n2)cc1,0,74*,9,-5
O=C(NCc1ccccc1)c1noc2c1COc1ccccc1-2,0,-8,-4,1
SMILES,FBW7 act,TEAD-YAP block,MITF primary,GPR151 activ
CCn1ccc2ccc(OC)cc2c1=O,2.1*,-10,16,-1
CC1CCCCC1NS(=O)(=O)c1cc(C(=O)Nc2ccc(Br)cc2)ccc1F (configuration not stated),0,13,1,0
Cc1ccc(OCC(=O)Nc2ccc(Br)cc2)cc1,0,-11,-23,0
Cc1cccc(NC(=O)Cn2c(=O)n(CC3CCCO3)c(=O)c3ccccc32)c1C (configuration not stated),0,13,-4,1
COc1ccccc1NC(=O)c1cnc(N2CCN(c3ncccn3)CC2)c2ccccc12,0,60*,11,1
Cc1nonc1CN(C)C(=O)CC1C(=O)NCCN1CCCc1ccccc1 (configuration not stated),0,-2,12,-3
COc1ccc(OC)c(/C=C/c2[nH]c(=O)[nH]c(=O)c2[N+](=O)[O-])c1,0,-1,3,2
Oc1c(CN2CCOCC2)ccc2cccnc12,-1,16,95*,1
Cc1ccc(C2/C(=C(/O)c3ccc(F)cc3)C(=O)C(=O)N2CCCn2ccnc2)cc1 (configuration not stated),0,13,7,-1
CCCCN(CCCC)c1nc(N)ncc1[N+](=O)[O-],0,34*,3,1
CC(C)Oc1ccc(C(=O)NCCCCCC(=O)O)cc1,1,39*,5,0
COCC(=O)N1CCC(Oc2ccc(C(=O)NCCc3ccccc3)cc2)CC1,0,28,-5,1
NS(=O)(=O)c1ccc(N=Nc2ccc(O)c3ncccc23)cc1,-1,24,80*,-1
O=C(NCCc1ccccc1)c1ccc(OC2CCN(C(=O)C3=CCCC3)CC2)cc1,0,65*,-4,2
COc1ccc(-c2csc(NC(=O)c3cc(C)nn3C)n2)cc1,0,63*,0,0
CN1CCN(CCCNc2ccnc3cc4ccccc4cc23)CC1,0,75*,8,-1
COc1cccc(CNc2cc(C(=O)O)ccc2C)c1O,0,-12,18,-1
Cc1ccc(-n2nc3ccc(N)cc3n2)c(C)c1,0,40*,9,0
CC(Nc1cc(N2CCN(C(=O)c3ccco3)CC2)ccc1[N+](=O)[O-])C12CC3CC(CC(C3)C1)C2 (configuration not stated),0,43*,-14,1
Cc1ccc(C(=O)Nc2ccc(C(=O)O)cc2)cc1S(N)(=O)=O,0,12,7,0
N#CNc1nc(N2CCOCC2)nc(N2CCOCC2)n1,0,-5,2,0
CC(C)(C)c1cc(C(=O)O)c(CSc2ccccc2C(=O)O)o1,0,2,6,-1
CC(=O)Nc1cc(C)nn1-c1nc2ccccc2[nH]1,0,16,5,2
N/C(=N\N=C/c1ccc(O)cc1)c1ccccn1,-1,93*,29,-7
CCOC(=O)C1=C(C)NC(=O)NC1c1cc(OC)ccc1O (configuration not stated),0,2,15,5
SMILES,FBW7 act,TEAD-YAP block,MITF primary,GPR151 activ
O=c1oc2cc(O)ccc2cc1-c1nc(-c2cccs2)cs1,0,77*,-18,-10
CCOC(=O)C1=C(CC)NC2=C(C(=O)CC(C)(C)C2)C1c1ccccc1OC (configuration not stated),0,14,7,0
O=[N+]([O-])c1ccc(Oc2ccc(/C=N/Nc3ccccn3)cc2)c([N+](=O)[O-])c1,0,25,17,-7
Cc1cc(F)ccc1NC(=O)CSc1ccsc1[N+](=O)[O-],0,6,14,1
O=C(O)c1ccc2c(c1)C1C=CCC1C(c1ccncc1)N2 (configuration not stated),-2,-6,56*,0
COc1ccc(C(=O)On2c(-c3cccc(Cl)c3)nc3ccccc3c2=O)cc1Br,0,-3,-7,-1
NC(=O)c1cccc(N=Cc2ccc(Cl)cc2)c1,0,5,-13,0
Nc1cc(-c2ccc(Br)cc2)nn1S(=O)(=O)c1ccc([N+](=O)[O-])cc1,0,6,-4,2
